Screens: PubChem, National Center for Advancing Translational Sciences (NCATS)
Pf growth 96h: P. falciparum growth inhibition at 96 hour, primary screen for plastid delayed-death inhibitors. P. falciparum luciferase reporter growth, 96 h. Potency, µM (doses to about 28.7 µM), actives largely listed as inhibitors. 320,000 compounds, 6.9% hits. AID 504834
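Compounds incubated with erythrocytes infected by luciferase-expressing P. falciparum (2% hematocrit, 0.05% parasitemia final) for 96 hours, 37 C in 5% CO2. Growth inhibition scored as decreased luciferase luminescence.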
Pf growth 48h: P. falciparum growth inhibition at 48 hours (one generation); Potency, µM (top dose mostly 28.7 µM), hits mostly inhibitors; P. falciparum luciferase growth in erythrocytes, 48 h; 310,000 compounds, 5.9% hits
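Parasite viability was followed by luminescence of a genomically integrated firefly luciferase. Cultures held 0.1% parasitemia at 2% hematocrit (final), incubated under 5% CO2 at 37 C.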
Giardia FBPA inh: inhibitors of Giardia lamblia fructose-1,6-bisphosphate aldolase; A8B2U2; purified Giardia FBPA; Potency, µM (doses to about 59.6 µM), usual class: inhibitors; 290,000 compounds, 0.71% hits; further: nearly all actives have a fitted effect of over 55% in size
Target sequence (A8B2U2 whole entry, looked up): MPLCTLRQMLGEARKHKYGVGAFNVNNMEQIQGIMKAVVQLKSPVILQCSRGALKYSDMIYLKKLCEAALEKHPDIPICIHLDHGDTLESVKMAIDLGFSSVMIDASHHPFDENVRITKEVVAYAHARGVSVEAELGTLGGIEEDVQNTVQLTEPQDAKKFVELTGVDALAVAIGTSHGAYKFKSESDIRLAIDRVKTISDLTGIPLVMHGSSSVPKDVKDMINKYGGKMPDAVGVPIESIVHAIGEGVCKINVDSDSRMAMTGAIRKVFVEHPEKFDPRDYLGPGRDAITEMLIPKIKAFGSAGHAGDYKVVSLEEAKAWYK
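Giardia FBPA (40 nM reagent) was preincubated 10 min at RT with compound (up to 57.5 uM final), then substrate plus GAPDH/TPI/NAD/arsenate coupling system with diaphorase/resazurin was added; resorufin fluorescence (525/598 nm) was read after 20 min.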
HCMV antiviral: inhibitors of human cytomegalovirus; activity change, negative = inhibition, % at 57.5 µM; AID 1259415; 410,000 compounds, 4.5% hits; HFF cells, HCMV-luciferase reporter, 72 h; hits give low values; in the data active means activity change below about -60%; inconclusive means no clear call, values can overlap the other calls; inactive means above about -39%
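Two-dose cell screen: HFF monolayers treated with compounds and infected with luciferase-expressing HCMV at 1 PFU/cell, 72 h at 37C, then lysed for luciferase measurement.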
Sm TGR inh: S. mansoni TGR enzyme inhibition; Q962Y6; purified TGR, DTNB reduction, TNB absorbance 405 nm; Potency, µM (highest dose often 114 µM), hits mostly inhibitors; 360,000 compounds, 3% hits; further: nearly all actives have a fitted effect of over 60% in size
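TGR 20 nM + NADPH 100 uM (dispensed conc.), cpd preinc 15 min RT; start with NADPH (500 uM addition) then DTNB (15 mM addition). Kinetic TNB absorbance, 405 nm filter. Four-parameter Hill fit across titration.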
Hits are given with their value; - = inactive; ? = inconclusive; . = no result given. Sampled rows, rich in hits. Any-hit rate of the full collection: about 14%. Unless noted, the call rests on the fitted dose curve; in most records, active means well fitted curve in the direction sought with a large enough effect; inconclusive means small, poorly fitted or top-dose-only effect, or another doubt; inactive means no such curve, though single readings can be large; an effect the other way counts as inactive or inconclusive.

SMILES	Pf growth 96h	Pf growth 48h	Giardia FBPA inh	HCMV antiviral	Sm TGR inh
CCCCCc1c(C)nc(N2CCc3ccccc3C2)[nH]c1=O	-	-	-	-	-
Cc1cc(Cl)ccc1NC(=O)CN1CCN(C(=O)c2ccco2)CC1	-	10µM	-	-	-
c1cncc(-c2nc(NCCCn3ccnc3)c3ccccc3n2)c1	?	-	-	-67.2	-
COCCN=c1scc(-c2cccs2)n1/N=C/c1ccc(O)c(O)c1O	4.15µM	9.28µM	?	-	39.8µM
CCN(C(=O)CN1C(=O)NC2(CCC(C)CC2)C1=O)C1CCCCC1 (stereo not given)	.	.	.	-	.
CCCC(=O)N1c2ccccc2-c2nnc(SC)nc2OC1c1sccc1C (stereo not given)	.	.	.	-	-
Cc1cc(C)c(C(=O)CSc2nnc(C)s2)c(C)c1	-	-	-	-61.5	.
O=Cc1ccc(OCCOc2ccc([N+](=O)[O-])cc2)cc1	-	-	-	-	-
COc1ccc(S(=O)(=O)Nc2c(C)n(C)n(-c3ccccc3)c2=O)cc1C(=O)O	-	-	-	-	-
CCCC[C@]12Cc3ccccc3C(O1)c1c(cc(-c3ccccc3)oc1=O)O2	1.51µM	0.426µM	2µM	.	3.16µM
O=C(NCCSCc1c(F)cccc1Cl)c1ccc(CN2CCOCC2)cc1	-	-	-	-63.1	-
COc1ccc(NC(C)C(=O)N/N=C/c2ccccc2OCc2ccc(Br)cc2)cc1 (stereo not given)	-	9.28µM	-	-	-
CCc1cccc(-n2nnc(-c3nsc(NC(=O)c4cccc(OC)c4)n3)c2C)c1	.	.	.	?	-
Fc1ccc(-c2csc3ncnc(Cl)c23)cc1	?	0.23µM	-	?	-
C/C(=N\O)c1cccc(Br)c1	-	?	-	-	-
CC1CCC(NC(=O)CN2C(=O)C3CCCN3c3ncc(Cl)cc32)CC1 (stereo not given)	.	3.7µM	-	.	-
Oc1c(C(c2ccccc2F)N2CCC3(CC2)OCCO3)sc2nc(-c3ccco3)nn12 (stereo not given)	.	.	.	-	-
O=C(Nc1cccnc1)c1cccc(S(=O)(=O)N2CCc3ccccc32)c1	3.29µM	10.4µM	-	-	-
CCCNC(=O)C(Cc1ccc(OC)cc1)NC(=O)c1ccc(Cl)cc1 (stereo not given)	-	-	.	-	-
CCCCCCCCCCCCCCCCOCCOCCOCCOCCOCCOCCOCCOCCOCCOCCOCCOCCOCCOCCOCCOCCOCCOCCOCCOCCO	6.75µM	13.5µM	.	.	.
CC(C)N(C(=O)Cn1c(SCC(=O)Nc2nccs2)nc2ccccc21)C(C)C	-	?	-	-	-
Cc1ccc(N2CCN(S(=O)(=O)c3nnc(NC(=O)c4ccccc4)s3)CC2)cc1	-	-	?	-	-
Cc1nc(N2CCC(C)CC2)c2c(C)c(C(=O)Nc3ccc(C(F)(F)F)cc3)sc2n1	?	0.21µM	-	-	-
CCCN(CCC)CCCNC(=O)c1nn(C)c2c1CS(=O)(=O)c1ccccc1-2	.	.	.	-	-
Cc1cc(C(F)F)n2nc(C(=O)Nc3sc4c(c3C(N)=O)CCC4)nc2n1	4.1µM	?	-	-	-
SMILES	Pf growth 96h	Pf growth 48h	Giardia FBPA inh	HCMV antiviral	Sm TGR inh
CCOc1nc(Nc2ccc(OC)c(Cl)c2)nc(N2CCN(c3ccc(OC)cc3)CC2)n1	?	.	-	?	-
Cc1cc(-c2nnc(-c3ccccc3)c(-c3ccccc3)n2)c(C)o1	?	13µM	-	-65	6.3µM
Cc1oc(-c2ccccc2Cl)nc1CSCC(=O)NC1CC1	?	?	-	-	-
CN(C)c1ccc(/C=C(/NC(=O)c2ccccc2)C(=O)N2CCCC2)cc1	-	-	-	-	-
CC1(C(=O)N2CC3(CC(c4cccc(NC(=O)COc5ccc(Cl)cc5)c4)=NO3)C[C@@H]2C(N)=O)CC1 (stereo not given in full)	?	13µM	-	-	-
CC1=C(C(=O)Nc2ccc(C)cc2C)C(c2ccc(Br)cc2)n2ncc(C(=O)Nc3cccc(C)c3)c2N1 (stereo not given)	.	.	.	-	-
Cc1nc(NC(=O)COC(=O)C(C)NC(=O)c2ccccc2)c(Cl)cc1Cl (stereo not given)	-	-	.	-	-
Cn1cccc1C(=O)OCc1cc(-c2ccco2)on1	-	-	.	-	?
C=CCNc1nc(S(=O)Cc2ccc(C)cc2)nc2c1CCCC2 (stereo not given)	?	-	-	-98	?
CC(C)(C)NS(=O)(=O)c1ccc(NC(=O)C2CC(=O)N(CCc3ccc(F)cc3)C2)cc1 (stereo not given)	-	?	-	-	-
Cn1c(-c2cccc(Br)c2)cnc1NCc1ccccc1O	5.22µM	?	?	-	-
CN(C)C1CCN(Cc2cc(COCc3ccccc3)c3cccnc3c2O)C1 (stereo not given)	?	0.83µM	.	.	14µM
C[C@H](CO)N1C[C@H](C)[C@@H](CN(C)S(=O)(=O)c2cn(C)cn2)Oc2ccc(NC(=O)Cc3ccccc3)cc2C1=O	.	.	.	-	.
c1ccc(CN2CCN(c3ncccn3)CC2)cc1	-	-	?	-	-
COc1cccc(/C=N/NC(=O)CSCC(=O)Nc2ccccc2)c1O	?	?	-	-93	-
O=C(CNC(=O)/C=C/c1ccco1)N=Nc1c(O)[nH]c2ccccc12	-	-	-	-	7.1µM
O=C(Nc1cc(S(=O)(=O)Nc2ccc(Cl)cc2)ccc1N1CCCCC1)c1ccc(F)cc1Cl	6.6µM	?	-	-	-
Cc1cc(N2CCCC2)ccc1/C=C1\NC(=S)N(C)C1=O	-	-	-	-	-
O=C(CCC1CCCN(C(=O)CCCc2ccccc2)C1)N1CCN(c2ccccn2)CC1 (stereo not given)	?	?	-	-	-
